The term inhibition denotes the relative decrease from the control value, in per cent.

The structures appear in SMILES notation.

For assay [1], the target named is Casein kinase I isoform gamma-2 (Homo sapiens) (UniProt P78368). The conditions noted are these: at 1 µM.
The target of assay [2] is Casein kinase I isoform gamma-3 (Homo sapiens) (UniProt Q9Y6M4). The following applies: at 0.1 µM.
For assay [3] the target is unchanged. The following applies: at 1 µM.
In assay [4] the target is Cyclin-dependent kinase 1 (Homo sapiens) (UniProt P06493). The conditions noted are these: at 0.1 µM.
Sequence of Cyclin-dependent kinase 1 (Homo sapiens) (P06493 whole entry, looked up): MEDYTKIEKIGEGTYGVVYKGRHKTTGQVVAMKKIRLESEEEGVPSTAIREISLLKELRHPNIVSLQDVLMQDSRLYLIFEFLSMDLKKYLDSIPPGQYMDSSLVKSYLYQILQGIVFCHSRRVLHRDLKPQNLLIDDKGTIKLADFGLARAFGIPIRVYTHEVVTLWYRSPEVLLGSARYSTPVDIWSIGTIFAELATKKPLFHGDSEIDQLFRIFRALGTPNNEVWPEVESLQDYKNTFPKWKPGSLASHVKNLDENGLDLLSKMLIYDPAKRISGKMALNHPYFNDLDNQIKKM
Assay [5] shares this target. The following applies: at 1 µM.
Assay [6] deals with Cyclin-dependent kinase 2 (Homo sapiens) (UniProt P24941). The following applies: at 0.1 µM.
Assay [7] shares this target. The conditions noted are these: at 1 µM.
Assay [8] shares this target. The following applies: at 0.1 µM. This is another data set of the same source.
The target is the same in assay [9]. The following applies: at 1 µM. This is another data set of the same source.
Assay [10] has as its target T1, CDK3/Cyclin E (Homo sapiens) (UniProt P24864+Q00526). The conditions noted are these: at 0.1 µM.
Assay [11] concerns the target T1, CDK3/Cyclin E (Homo sapiens). The following applies: at 1 µM.
The target in assay [12] is Cyclin-dependent kinase 4 (Homo sapiens) (UniProt P11802). The conditions noted are these: at 0.1 µM.
Sequence of Cyclin-dependent kinase 4 (Homo sapiens) (P11802 whole entry): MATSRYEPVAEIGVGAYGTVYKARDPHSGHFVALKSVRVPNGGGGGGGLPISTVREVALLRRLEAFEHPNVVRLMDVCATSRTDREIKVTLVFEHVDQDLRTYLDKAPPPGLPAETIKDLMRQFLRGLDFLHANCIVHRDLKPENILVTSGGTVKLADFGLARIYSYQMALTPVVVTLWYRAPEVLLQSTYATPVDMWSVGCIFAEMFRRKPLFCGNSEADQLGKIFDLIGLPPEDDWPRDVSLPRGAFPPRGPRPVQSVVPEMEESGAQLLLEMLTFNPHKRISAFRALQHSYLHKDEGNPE
The target is the same in assay [13]. The conditions noted are these: at 1 µM.
Assay [14] addresses Cyclin-dependent kinase 5 (Homo sapiens) (UniProt Q00535). The following applies: at 0.1 µM.
The target is the same in assay [15]. The following applies: at 1 µM.
Assay [16] deals with Cyclin-dependent kinase 6 (Homo sapiens) (UniProt Q00534). The conditions noted are these: at 0.1 µM.
Sequence of Cyclin-dependent kinase 6 (Homo sapiens) (Q00534 whole entry): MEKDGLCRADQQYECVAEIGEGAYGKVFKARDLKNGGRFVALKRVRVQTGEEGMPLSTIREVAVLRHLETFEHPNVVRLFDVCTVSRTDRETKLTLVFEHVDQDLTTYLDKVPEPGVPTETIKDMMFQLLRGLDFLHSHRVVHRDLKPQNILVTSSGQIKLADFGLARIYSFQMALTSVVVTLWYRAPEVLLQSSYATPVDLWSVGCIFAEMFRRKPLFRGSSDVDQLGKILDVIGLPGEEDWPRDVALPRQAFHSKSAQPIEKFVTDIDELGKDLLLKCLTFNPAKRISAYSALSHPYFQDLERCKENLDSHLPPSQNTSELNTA
Assay [17] has the same target. The following applies: at 1 µM.
Assay [18] addresses Dual specificity protein kinase CLK2 (Homo sapiens) (UniProt P49760). The conditions noted are these: at 0.1 µM.
Assay [19] has the same target. The conditions noted are these: at 1 µM.
Assay [20] deals with Dual specificity protein kinase CLK3 (Homo sapiens) (UniProt P49761). The conditions noted are these: at 0.1 µM.
Sequence of Dual specificity protein kinase CLK3 (Homo sapiens) (P49761 whole entry, looked up): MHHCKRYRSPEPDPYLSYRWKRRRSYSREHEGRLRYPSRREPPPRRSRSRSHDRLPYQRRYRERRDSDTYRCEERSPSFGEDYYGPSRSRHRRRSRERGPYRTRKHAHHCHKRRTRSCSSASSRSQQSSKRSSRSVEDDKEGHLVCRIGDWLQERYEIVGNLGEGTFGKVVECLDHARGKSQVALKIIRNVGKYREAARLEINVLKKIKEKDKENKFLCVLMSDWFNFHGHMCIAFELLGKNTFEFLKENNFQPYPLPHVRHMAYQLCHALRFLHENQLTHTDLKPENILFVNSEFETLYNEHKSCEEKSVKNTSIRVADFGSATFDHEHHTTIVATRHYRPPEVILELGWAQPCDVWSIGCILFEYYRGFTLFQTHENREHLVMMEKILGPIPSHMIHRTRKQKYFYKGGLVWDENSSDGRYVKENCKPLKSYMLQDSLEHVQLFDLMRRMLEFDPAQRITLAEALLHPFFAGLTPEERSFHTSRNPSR

Sequence of Cyclin-dependent kinase 5 (Homo sapiens) (Q00535 whole entry, looked up): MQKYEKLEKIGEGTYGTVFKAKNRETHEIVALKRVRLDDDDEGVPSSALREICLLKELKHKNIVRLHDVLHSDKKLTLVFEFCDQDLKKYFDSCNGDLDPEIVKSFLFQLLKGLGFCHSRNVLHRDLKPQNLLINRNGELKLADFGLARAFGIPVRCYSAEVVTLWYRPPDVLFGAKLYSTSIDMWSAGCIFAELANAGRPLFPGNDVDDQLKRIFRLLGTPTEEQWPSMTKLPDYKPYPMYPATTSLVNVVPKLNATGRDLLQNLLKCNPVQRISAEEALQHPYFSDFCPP
Sequence of Dual specificity protein kinase CLK2 (Homo sapiens) (P49760 whole entry, looked up): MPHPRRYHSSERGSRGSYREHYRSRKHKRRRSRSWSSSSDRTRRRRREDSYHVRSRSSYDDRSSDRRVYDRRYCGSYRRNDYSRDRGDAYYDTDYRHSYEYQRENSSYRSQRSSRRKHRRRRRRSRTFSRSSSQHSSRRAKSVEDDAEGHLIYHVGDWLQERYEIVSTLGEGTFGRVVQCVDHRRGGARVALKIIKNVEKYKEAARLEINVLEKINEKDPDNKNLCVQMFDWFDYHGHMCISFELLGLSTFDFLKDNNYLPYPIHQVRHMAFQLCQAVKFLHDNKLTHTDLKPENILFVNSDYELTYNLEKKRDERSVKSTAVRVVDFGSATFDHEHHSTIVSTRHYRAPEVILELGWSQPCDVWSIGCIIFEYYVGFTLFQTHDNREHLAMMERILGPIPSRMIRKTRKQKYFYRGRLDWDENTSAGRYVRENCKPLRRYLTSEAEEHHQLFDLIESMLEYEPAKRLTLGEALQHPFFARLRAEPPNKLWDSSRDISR
T1 sequence (P24864 whole entry, looked up): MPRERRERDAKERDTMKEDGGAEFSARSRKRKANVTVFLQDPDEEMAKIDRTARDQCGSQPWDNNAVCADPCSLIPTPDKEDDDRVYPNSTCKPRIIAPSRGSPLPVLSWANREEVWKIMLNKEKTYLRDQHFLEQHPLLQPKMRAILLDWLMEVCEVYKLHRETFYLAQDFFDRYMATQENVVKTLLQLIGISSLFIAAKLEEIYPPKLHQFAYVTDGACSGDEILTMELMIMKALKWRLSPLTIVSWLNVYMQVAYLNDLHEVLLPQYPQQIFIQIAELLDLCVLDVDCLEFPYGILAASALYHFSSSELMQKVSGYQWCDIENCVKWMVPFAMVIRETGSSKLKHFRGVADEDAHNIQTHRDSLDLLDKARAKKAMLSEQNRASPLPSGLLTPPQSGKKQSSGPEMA
T1 sequence (Q00526 whole entry, looked up): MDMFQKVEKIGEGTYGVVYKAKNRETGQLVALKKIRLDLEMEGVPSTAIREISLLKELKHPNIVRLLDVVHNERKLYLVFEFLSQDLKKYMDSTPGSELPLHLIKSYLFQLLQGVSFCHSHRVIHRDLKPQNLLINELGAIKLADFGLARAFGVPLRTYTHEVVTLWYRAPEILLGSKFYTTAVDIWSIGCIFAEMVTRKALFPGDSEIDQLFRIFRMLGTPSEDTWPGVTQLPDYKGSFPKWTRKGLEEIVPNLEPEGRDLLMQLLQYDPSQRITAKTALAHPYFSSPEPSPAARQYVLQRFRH
Sequence of Casein kinase I isoform gamma-2 (Homo sapiens) (P78368 whole entry, looked up, canonical isoform): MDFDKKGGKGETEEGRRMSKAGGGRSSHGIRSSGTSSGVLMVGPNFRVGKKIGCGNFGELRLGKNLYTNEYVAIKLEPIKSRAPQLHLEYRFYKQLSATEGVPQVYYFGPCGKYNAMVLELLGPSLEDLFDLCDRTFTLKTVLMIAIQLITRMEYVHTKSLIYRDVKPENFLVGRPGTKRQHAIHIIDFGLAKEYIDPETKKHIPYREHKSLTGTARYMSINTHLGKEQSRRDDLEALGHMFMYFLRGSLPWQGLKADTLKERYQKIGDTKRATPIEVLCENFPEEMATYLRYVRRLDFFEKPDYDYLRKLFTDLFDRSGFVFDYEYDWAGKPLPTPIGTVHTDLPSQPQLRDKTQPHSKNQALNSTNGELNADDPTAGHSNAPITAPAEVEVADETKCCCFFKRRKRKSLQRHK
Sequence of Casein kinase I isoform gamma-3 (Homo sapiens) (Q9Y6M4 whole entry, looked up, canonical isoform): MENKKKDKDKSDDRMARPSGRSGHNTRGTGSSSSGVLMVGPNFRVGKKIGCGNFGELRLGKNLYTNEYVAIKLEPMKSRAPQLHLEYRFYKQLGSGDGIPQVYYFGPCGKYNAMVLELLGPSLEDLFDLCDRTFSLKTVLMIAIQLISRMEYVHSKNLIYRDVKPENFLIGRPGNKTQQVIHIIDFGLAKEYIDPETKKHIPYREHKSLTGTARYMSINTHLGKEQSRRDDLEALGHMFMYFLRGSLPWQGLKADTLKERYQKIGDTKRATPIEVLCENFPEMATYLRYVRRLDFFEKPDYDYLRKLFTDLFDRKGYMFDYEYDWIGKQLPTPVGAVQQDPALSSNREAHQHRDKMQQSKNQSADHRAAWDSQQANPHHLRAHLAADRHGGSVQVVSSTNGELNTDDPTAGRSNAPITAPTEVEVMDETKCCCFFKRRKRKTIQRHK

For the molecule `Fc1ccc(-c2c(-c3ccncc3)nc3n2CCS3)cc1`, the inhibition in assay [1] was -0.73%; in [2], -3.04%; in assay [3], -1.19%; in assay [4], -4.51%; in [5], -4.05%; in assay [6] it was -1.82%. Moreover, the inhibition is -3.21% in assay [7]; -1.42% in assay [8]; 0.06% in assay [9]; 2.29% in [10]; -3.24% in assay [11]; -2.5% in assay [12]. In addition, the inhibition in assay [13] was -1.15%; in assay [14], -3.5%; in assay [15] it was -3.63%; in assay [16], -6.1%; in assay [17], -2.27%; in [18] it was 0.14%. For the same molecule, the inhibition in [19] is 0.05%; in assay [20], -2.3%.

`COc1cc(Nc2ncc(-c3ccccc3)o2)cc(OC)c1OC`: the inhibition in assay [1] is -0.69%; in [2], -0.27%; in assay [3], -0.18%; in [4] it was 0.44%; in assay [5], 6.1%; in [6] it was 0.56%. The inhibition worked out at 9.21% in assay [7]; 0.79% in assay [8]; 6.45% in [9]; 0.2% in [10]; 5.95% in assay [11]; 0.45% in assay [12]. In addition, the inhibition in [13] was 1.93%; in [14], 0.52%; in assay [15], 6.19%; in assay [16], 0.43%; in assay [17], 3.26%; in [18], 0.35%. Further, the figures for the inhibition in [19] and in [20] were 3.33% and 0.69%, respectively.

For the molecule `COc1cccc(-n2cnc3c(N/N=C/c4ccncc4)ncnc32)c1`, the inhibition in assay [1] is -5.36%; in [2] it was -3.39%; in assay [3], -3.3%; in assay [4], -3.5%; in assay [5], 0.55%; in [6], -3.99%. The inhibition in [7] is 8.02%; in assay [8], -3.22%; in [9], -2.32%; in [10], -0.66%; in assay [11] it was 0.9%; in assay [12], -6.94%. For the same molecule, the inhibition in [13] is -4.27%; in [14], -3.69%; in [15], -0.49%; in assay [16] it was -0.76%; in assay [17] it was -8.82%; in assay [18], 3.04%. Further, the inhibition in assay [19] is 5.72%; in [20], -3.93%.

Consider `CNC(=O)c1cncc(/C=C/c2c(C)cccc2C)c1`, for which the inhibition in assay [1] is -0.99%; in assay [2] it was -1.38%; in [3], -0.55%; in assay [4], -3.38%; in [5] it was 1.17%; in [6], -3.98%. The inhibition in assay [7] was 4.82%; in assay [8] it was -1.1%; in assay [9] it was -2.25%; in assay [10] it was -0.48%; in [11] it was -0.8%; in [12], -2.46%. Also, the inhibition in [13] is -1.6%; in [14], -2.99%; in assay [15], -1.16%; in [16] it was 3.56%; in assay [17], 0.79%; in assay [18] it was 0.58%. Moreover, the inhibition in [19] was -1.19%; in [20], -2%.

As to `COc1cccc(/C=N/Nc2ncnc3c2cnn3-c2cccc(OC)c2)c1`, the inhibition in assay [1] came out at 3.85%; in assay [2], 2.41%; in [3] it was 1.09%; in assay [4], 1.12%; in [5] it was 4.16%; in [6], 1.78%. The inhibition was 5.08% in assay [7]; 2.49% in assay [8]; 3.83% in assay [9]; -2.31% in assay [10]; -2.86% in assay [11]; 2.17% in assay [12]. The inhibition is 4.46% in [13]; 0.77% in assay [14]; 3.98% in [15]; -0.23% in assay [16]; 1.15% in [17]; 0.01% in assay [18]. The values for the inhibition in assay [19] and in assay [20] were 0.99% and 0.55%, respectively.

Take `CCc1cccc(CC)c1/C=C/c1cncc(C(=O)NC)c1`: the inhibition in assay [1] was 5.11%; in assay [2], 2.87%; in assay [3], 4.99%; in [4], -0.08%; in assay [5], 1.65%; in [6], 1.26%. The inhibition in assay [7] is 3.61%; in assay [8] it was 2.79%; in assay [9], 4.02%; in assay [10], -0.92%; in assay [11], 1.62%; in assay [12] it was 3.61%. For the same molecule, the inhibition was 4.03% in assay [13]; 0.43% in [14]; 1.68% in assay [15]; 3.11% in [16]; 2.84% in assay [17]; -1.55% in [18]. The inhibition in assay [19] turned out to be 3.8%; in [20], 1.35%.

As to `C[C@@H](Oc1cc(-n2cnc3ccc(OC4CCN(C)CC4)cc32)sc1C(N)=O)c1ccccc1Cl`, the inhibition in [1] was -0.19%; in [2] it was -1.77%; in assay [3] it was -4.38%; in [4] it was -1.71%; in assay [5], -2.15%; in assay [6], -1.38%. For the same molecule, the inhibition in assay [7] is -0.94%; in assay [8], -0.63%; in assay [9] it was 2.09%; in [10], -3.54%; in [11], 0.13%; in [12] it was -0.83%. For the same molecule, the inhibition in assay [13] was -0.3%; in assay [14], -2.91%; in assay [15] it was -2.26%; in assay [16], -5.27%; in [17], -2.7%; in assay [18], 3.05%. The figures for the inhibition in [19] and in [20] were 6.53% and -2.76%, respectively.

In the case of `CCc1ccc(Oc2nccc(-c3c(-c4ccc(F)cc4)ncn3C3CCNCC3)n2)cc1`, the inhibition in [1] was 11.5%; in assay [2], 6.23%; in assay [3], 30%; in assay [4], 2.36%; in [5], 2.02%; in assay [6], 3.63%. The inhibition in assay [7] was 2.75%; in [8], 2.03%; in assay [9], 2.75%; in assay [10], -2.23%; in [11], -3.4%; in assay [12] it was 1.49%. In addition, the inhibition is 2.34% in assay [13]; 0.94% in assay [14]; 2.25% in assay [15]; -3.34% in [16]; -4.3% in [17]; 1.29% in [18]. The inhibition in [19] was 3.58%; in assay [20], 0.96%.

The values above are taken from ChEMBL document CHEMBL1961873, “Compounds: GSK PKIS; Assays: Nanosyn kinase panel” (2012).
